Sampled rows, rich in hits. Any-hit rate of the full collection: about 3.7%.
BoNT A protease = inhibitors of Botulinum neurotoxin A light chain protease | inhibition, % at 10 µM | multiplex microsphere protease substrate cleavage, flow cytometry | 0.17% of 360,000 active
BoNT-F LC inh = BoNT F light chain protease inhibition | Multiplex microsphere protease cleavage assay, flow cytometry | inhibition, % at 10 µM | 0.22% of 360,000 active; in the data active means inhibition above about 35%, passing the limit was not always enough; inconclusive means no clear call, values can overlap the other calls
MazEF act = activators of E. coli MazEF toxin-antitoxin RNase; activation, % at 20 µM; FAM/BHQ RNA-DNA oligo cleavage fluorescence, 5 h; AID 504720; 0.32% of 350,000 active; P0AE70; in the data active means activation above about 50%
Target sequence (P0AE70 whole entry, looked up): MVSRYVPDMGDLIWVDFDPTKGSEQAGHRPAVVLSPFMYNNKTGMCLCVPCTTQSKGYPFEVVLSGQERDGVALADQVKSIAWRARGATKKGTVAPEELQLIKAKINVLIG
Autofluor counter = counter-screen for toxin protease inhibitors: compound fluorescence | compound autofluorescence counterscreen, microsphere flow cytometry; stronger effect = higher value | fluorescence intensity (concentration not given with the values) | 3.1% of 360,000 active; in the data active means fluorescence intensity above about 16000; inconclusive means no clear call, values can overlap the other calls
Anthrax LF inh2 = inhibitors of Bacillus anthracis lethal factor protease; P15917; multiplex microsphere protease cleavage assay, LF; inhibition, % at 10 µM; 0.12% of 360,000 active
Large screens that a line does not name were inactive. Unless noted, no stated cut-off is given here; in the data, active means inhibition above about 30%; inconclusive means no clear call, values can overlap the other calls; inactive means below that.

CCCC(=O)N1CCC1(C)C(=O)NS(=O)(=O)c1cccs1 (stereo not drawn)	none (no result: MazEF act)
COc1ccc(C(C)(NC(C)=O)c2nc(/C=C/c3ccccc3)cs2)cc1 (stereo not drawn)	none (no result: MazEF act)
CCn1c(SCC(=O)Nc2ccc(N(C)C)cc2)nnc1-c1ccco1	none
OC1(c2cccc(C(F)(F)F)c2)CCNCC1	Autofluor counter 20667
Cc1ccccc1-c1cc(C(=O)NCc2cccc(C(F)(F)F)c2)nn1CC1CC(c2cccc([N+](=O)[O-])c2)=NO1 (stereo not drawn)	none
Cc1nc2nc(C)c(CCC(=O)NCc3ccc4c(c3)OCO4)c(C)n2n1	BoNT A protease inconclusive, Autofluor counter 17817
CCc1ccc(N2CC(C(=O)Nc3ccc(C)c(S(=O)(=O)N4CCOCC4)c3)CC2=O)cc1 (stereo not drawn)	Autofluor counter 22656
Cc1ccc(S(=O)(=O)N2CCCN(S(=O)(=O)c3ccc4c(c3)OCCO4)CC2)cc1	Autofluor counter 26607
Cc1ccc(C)c(OCCC(=O)Nc2ccc(S(=O)(=O)N3CCCC3)cc2)c1	none
O=C(Nc1c(-c2ccccc2)nc2ccccn12)c1ccco1	BoNT A protease inconclusive, Autofluor counter 22214
Cc1ccc(S(=O)(=O)c2c(N)n(/N=C/c3ccco3)c3nc4ccccc4nc23)cc1C	none
Cn1c(CN2CCCCC2)nc2cc(NC(=O)c3ccccc3)ccc21	Autofluor counter 22188
O=C(NCC1CCCO1)c1ccc(NC(=O)c2cccc(Br)c2)cc1 (stereo not drawn)	none
CN(c1cccc(NC(=O)Nc2cccc(Cl)c2)c1)S(C)(=O)=O	none
COc1cccc2c1O/C(=N\O)C(C(=O)Nc1ccc(C)cc1)C2 (stereo not drawn)	none
C=CCN1/C(=C(\C#N)C2=NS(=O)(=O)c3ccccc32)N(C)c2ccccc21	Autofluor counter 16828
Cc1cc(C(=O)CSc2nnc(-c3ccncc3)n2-c2ccccc2)c(C)n1C	none
Cc1ccc(NC2=NC(c3ccccc3)n3c(nc(C)cc3=O)N2)c(C)c1 (stereo not drawn)	Autofluor counter 22223
Cc1cc(C)n(-c2nnc(C)n2/N=C/c2ccccc2F)n1	Autofluor counter 22946
CC1=C(O)C(=O)C(c2c(C)cc(C)c(Br)c2C)=C(O)C1=O	none
CCCN(CCC)S(=O)(=O)c1ccc2c(c1)CCCN2C(C)=O	none
COc1ccc(C(C)NC(=O)Cc2cccs2)cc1 (stereo not drawn)	none
COc1ccc(C(c2nnnn2C2CCCCC2)N2CCN(C/C=C/c3ccccc3)CC2)cc1 (stereo not drawn)	none (no result: MazEF act)
Cc1ccc(NC(=O)CSCc2cc(=O)n3ccsc3n2)c(C)c1	none
C/C(=N\Nc1ncnc2sc(C)c(C)c12)c1ccccn1	BoNT A protease 40, BoNT-F LC inh 40
Cc1c(NC(=O)C(C)OC(=O)C(NC(=O)c2ccco2)C(C)C)c(=O)n(-c2ccccc2)n1C (stereo not drawn)	BoNT A protease inconclusive, Autofluor counter 22112
Cc1cccc(CNC(=O)c2sc(=O)n(Cc3ccc(S(C)(=O)=O)cc3)c2C)c1	none (no result: MazEF act)
Cc1ccc(CCC(=O)Nc2nccs2)o1	none
CNC(=O)CSc1nnc(-c2ccncc2)n1Cc1ccccc1	Autofluor counter 16183
O=C(CN1C(=O)NC2(CCCCCC2)C1=O)c1ccc(F)cc1	BoNT A protease inconclusive, BoNT-F LC inh inconclusive, Autofluor counter inconclusive, Anthrax LF inh2 inconclusive
O=C(c1ccc2c(c1)OCO2)N1CCCc2ccccc21	none
Cn1c(=O)c2cc(S(=O)(=O)NC(Cc3ccccc3)C(=O)NCc3ccco3)ccc2n(C)c1=O (stereo not drawn)	none
COc1ccc(C(=O)N2CCCCC2c2cc(C(=O)NCc3cccnc3)no2)cc1 (stereo not drawn)	none (no result: MazEF act)
CCCCOc1ccc(C(=O)NCC(=O)NC2CCCCC2)cc1	none
COC(=O)C[C@H](NC(=O)Cn1cc(C)c(=O)[nH]c1=O)C(=O)OC	none
COc1ccccc1OCc1ccc(C(=O)N2N=C(C(F)F)CC2(O)C(F)F)o1 (stereo not drawn)	Autofluor counter 16851
CCc1nnc(NC(=O)/C=C/c2ccco2)s1	BoNT-F LC inh 44
O=C(NNC(=S)NCc1ccccc1)c1cccnc1	none
CC1(C)OC(c2ccccc2)=C/C(=C/C=C2C(=O)NC(=S)NC2=O)O1	MazEF act active (no result: BoNT A protease, BoNT-F LC inh, Autofluor counter, Anthrax LF inh2)
O=C(O)c1ccc(CN2C[C@@H](CO)O[C@@H](n3cnc4c(NCc5ccc(F)cc5)ncnc43)C2)cc1	none (no result: MazEF act)
CCOc1cc(S(=O)(=O)NCCc2ccc(OC)c(OC)c2)c(OCC)cc1-n1cnnn1	none
Cc1nnc(C)c2c(C)n(C(C)c3ccccc3)c(C)c12 (stereo not drawn)	none
O=C(CS(=O)c1cccc(C(F)(F)F)c1)Nc1ccccc1Cl (stereo not drawn)	Autofluor counter 22990
CC(C)NC(=O)C1(C)CCN1C(=O)c1ccccc1Oc1ccccc1 (stereo not drawn)	none (no result: MazEF act)
O=C(CSCc1ccccc1)NC1CCSC1=O (stereo not drawn)	Autofluor counter 23850
COc1cccc(CCN2C(=O)C(=O)N([C@@H](CNCc3ccccc3)Cc3ccccc3F)C[C@@H]2C(C)(C)C)c1	none (no result: BoNT A protease, BoNT-F LC inh, Autofluor counter, Anthrax LF inh2)
COc1ccc(OC)c(NC(=O)c2sc3nc(Cc4ccccc4)cc(C(F)(F)F)c3c2N)c1	Autofluor counter 20176
O=C(Nc1ccc(Cl)cc1C(=O)NCc1cccnc1)c1ccco1	BoNT A protease inconclusive, Autofluor counter 23145
Cc1sc(NC(=O)c2ccco2)c(CN2CCN(c3ccccn3)CC2)c1C	Autofluor counter 23314
Cc1ccc(S(=O)(=O)N2CCN(C(=O)CCc3c[nH]c4ccccc34)CC2)c(C)c1	none
CCOc1ccc(C(=O)Nc2cccc(C(=O)O)c2C)cc1Cl	none
CCc1nc2c(OCCOc3ccc(F)cc3)cccn2c1N(C)C(=O)C(C)C	none (no result: MazEF act)
CC1(c2nc3ccccc3cc2C#N)OCCO1	none
COc1ccc(C(C(=O)NC2CCCC2)N(C(=O)c2snc(-c3ccc(F)cc3)c2N)c2ccc(OC)cc2)cc1 (stereo not drawn)	Autofluor counter 21490
O=C(Nc1ccc2c(c1)OCCO2)C(c1cc2ccccc2o1)N1CCN(C/C=C/c2ccccc2)CC1 (stereo not drawn)	none (no result: MazEF act)
Cc1ccc(-c2nc3ccc(Br)cn3c2Cc2cccc(F)c2)cc1	none (no result: MazEF act)
Cn1c(CN2CCCCC2)nc2cc(NC(=O)c3cccc(Br)c3)ccc21	none
COC(=O)c1ccc(Cl)c(NC(=O)CN(c2ccc3c(c2)OCO3)S(C)(=O)=O)c1	Autofluor counter 20796
O=C(Cc1cccs1)Nc1ccc(S(=O)(=O)Nc2ncccn2)cc1	none
Cn1c(CCNC(=O)c2ccccc2)nc2cc(NC(=O)C3CCCCC3)ccc21	Autofluor counter 18656
O=C(NCc1ccncc1)/C(=C/c1cccc([N+](=O)[O-])c1)NC(=O)c1ccccc1	BoNT-F LC inh 38
CCc1nnc(NC(=O)CSc2nnc(-c3ccco3)n2C)s1	Autofluor counter 21882
COc1ccc(C(=O)CSc2nnc(COc3ccc(C#N)cc3)n2-c2ccccc2)cc1	none
